From PubChem BioAssay AID1159580 (chemical genetic matrix, 2015)
Several values for one entry are separate records, joined by “and”; a condition that tells them apart may be missing. Identical values can stand only once. Out of some 5,500 compounds screened, about 2,000 (36%) were called active. About 18% were inconclusive and are not listed. Rule as the data show it: active = normalized growth mostly below about 0.91 (no sharp cut-off); inconclusive = no clear call, values can overlap the other calls; inactive = mostly above about 0.92. The list shows a part of the results.

Experiment: chemical genetic growth profiling, strain panel (AID 1159580);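 also: tested at 20 µM; growth read once vehicle control cultures reached saturation at 30 °C; 1 = growth at the plate median or of vehicle wells; lower values mean less growth of the strain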
Conditions: S. cerevisiae deletion strains, growth OD

Measured: normalized growth

Nc1ccc(C(=O)Oc2ccccc2)c(O)c1
0.651 (active) and 0.94 (inactive): locus YJL095W, strain BCK1, stronger effect = lower value
0.9 (active) and 0.937 (inactive): locus YHR030C, strain SLT2, stronger effect = lower value
inactive: locus YAL021C, strain ccr4, stronger effect = lower value 0.967 | locus YAL026C, strain drs2, stronger effect = lower value 0.915 | locus YAL030W, strain snc1, stronger effect = lower value 0.935 | locus YBL061C, strain skt5, stronger effect = lower value 0.932 | locus YBR009C, strain hhf1, stronger effect = lower value 0.934 | locus YBR021W, strain FUR4, stronger effect = lower value 0.981 | locus YBR023C, strain chs3, stronger effect = lower value 0.925 | locus YBR171W, strain sec66, stronger effect = lower value 0.937 | locus YBR229C, strain ROT2, stronger effect = lower value 0.948 | locus YBR231C, strain swc5, stronger effect = lower value 0.954 | locus YBR279W, strain paf1, stronger effect = lower value 0.957 | locus YCL011C, strain gbp2, stronger effect = lower value 0.929 | locus YCL016C, strain dcc1, stronger effect = lower value 0.942 | locus YCL061C, strain MRC1, stronger effect = lower value 0.951 | locus YCL069W, strain vba3, stronger effect = lower value 0.95 | locus YDL005C, strain med2, stronger effect = lower value 0.971 | locus YDL035C, strain GPR1, stronger effect = lower value 0.867 | locus YDL040C, strain nat1, stronger effect = lower value 0.938 | locus YDL101C, strain DUN1, stronger effect = lower value 0.906 | locus YDL185W, strain tfp1, stronger effect = lower value 0.966 | locus YDR001C, strain nth1, stronger effect = lower value 0.936 | locus YDR069C, strain doa4, stronger effect = lower value 0.948 | locus YDR150W, strain NUM1, stronger effect = lower value 0.957 | locus YDR195W, strain ref2 1.04 | locus YDR297W, strain sur2, stronger effect = lower value 0.932 | locus YDR334W, strain swr1, stronger effect = lower value 0.944 | locus YDR335W, strain msn5, stronger effect = lower value 0.941 | locus YDR392W, strain spt3, stronger effect = lower value 0.81 | locus YEL003W, strain gim4, stronger effect = lower value 0.933 | locus YEL037C, strain rad23, stronger effect = lower value 0.946 | locus YEL061C, strain CIN8 (second series), stronger effect = lower value 0.916 | locus YEL061C, strain CIN8, stronger effect = lower value 0.938 | locus YER015W, strain faa2, stronger effect = lower value 0.944 | locus YER016W, strain bim1, stronger effect = lower value 0.941 | locus YER111C, strain swi4, stronger effect = lower value 0.938 | locus YER155C, strain BEM2, stronger effect = lower value 0.947 | locus YFR010W, strain ubp6, stronger effect = lower value 0.95 | locus YGL167C, strain pmr1, stronger effect = lower value 0.942 | locus YGL227W, strain vid30, stronger effect = lower value 0.927 | locus YGL253W, strain hxk2, stronger effect = lower value 0.967 | locus YHR013C, strain ard1, stronger effect = lower value 0.907 | locus YHR027C, strain rpn1, stronger effect = lower value 0.945 | locus YHR079C, strain IRE1, stronger effect = lower value 0.929 | locus YHR094C, strain hxt1, stronger effect = lower value 0.926 | locus YHR142W, strain chs7, stronger effect = lower value 0.894 | locus YIL073C, strain SPO22, stronger effect = lower value 0.764 | locus YJL092W, strain hpr5, stronger effect = lower value 0.943 | locus YJL095W, strain BCK1 (second series), stronger effect = lower value 0.936 | locus YJL115W, strain asf1, stronger effect = lower value 0.936 | locus YJL129C, strain trk1, stronger effect = lower value 0.892 | locus YJL134W, strain LCB3, stronger effect = lower value 0.955 | locus YJL154C, strain vps35, stronger effect = lower value 0.941 | locus YJL164C, strain tpk1, stronger effect = lower value 0.919 | locus YJL166W, strain qcr8, stronger effect = lower value 0.935 | locus YJL187C, strain SWE1 (second series), stronger effect = lower value 0.876 | locus YJL187C, strain SWE1, stronger effect = lower value 0.944 | locus YJR043C, strain POL32, stronger effect = lower value 0.932 | locus YJR066W, strain TOR1, stronger effect = lower value 0.893 | locus YKL009W, strain mrt4, stronger effect = lower value 0.894 | locus YKL160W, strain elf1, stronger effect = lower value 0.942 | locus YKL190W, strain CNB1, stronger effect = lower value 0.939 | locus YKR091W, strain srl3, stronger effect = lower value 0.948 | locus YLL001W, strain dnm1, stronger effect = lower value 0.951 | locus YLL026W, stronger effect = lower value 0.943 | locus YLL041C, strain sdh2, stronger effect = lower value 0.929 | locus YLR027C, strain aat2, stronger effect = lower value 0.927 | locus YLR058C, strain SHM2, stronger effect = lower value 0.909 | locus YLR113W, strain HOG1, stronger effect = lower value 0.862 | locus YLR221C, strain rsa3, stronger effect = lower value 0.932 | locus YLR258W, strain gsy2, stronger effect = lower value 0.948 | locus YLR342W, strain FKS1, stronger effect = lower value 0.915 | locus YLR357W, strain rsc2, stronger effect = lower value 0.919 | locus YLR370C, strain arc18, stronger effect = lower value 0.927 | locus YLR384C, strain iki3, stronger effect = lower value 0.962 | locus YML016C, strain PPZ1, stronger effect = lower value 0.924 | locus YMR058W, strain fet3, stronger effect = lower value 0.929 | locus YMR125W, strain sto1, stronger effect = lower value 0.942 | locus YMR129W, stronger effect = lower value 0.946 | locus YMR231W, strain pep5, stronger effect = lower value 0.983 | locus YNL067W, strain RPL9B, stronger effect = lower value 0.867 | locus YNL128W, strain TEP1, stronger effect = lower value 0.905 | locus YNL153C, strain GIM3, stronger effect = lower value 0.905 | locus YNL183C, strain NPR1, stronger effect = lower value 0.859 | locus YNL209W, strain ssb2, stronger effect = lower value 0.955 | locus YNL248C, strain rpa49, stronger effect = lower value 0.923 | locus YNL250W, strain rad50, stronger effect = lower value 0.95 | locus YNL322C, strain KRE1 (second series), stronger effect = lower value 0.942 | locus YNR049C, strain mso1, stronger effect = lower value 0.933 | locus YOL012C, strain htz1 1.98 | locus YOR001W, strain rrp6, stronger effect = lower value 0.92 | locus YOR061W, strain CKA2, stronger effect = lower value 0.928 | locus YOR069W, strain VPS5, stronger effect = lower value 0.95 | locus YOR070C, strain gyp1, stronger effect = lower value 0.937 | locus YOR080W, strain dia2, stronger effect = lower value 0.961 | locus YOR083W, strain WHI5, stronger effect = lower value 0.93 | locus YOR106W, strain vam3, stronger effect = lower value 0.878 | locus YOR231W, strain MKK1, stronger effect = lower value 0.923 | locus YOR265W, strain rbl2, stronger effect = lower value 0.931 | locus YOR290C, strain snf2, stronger effect = lower value 0.885 | locus YPL051W, strain arl3, stronger effect = lower value 0.938 | locus YPL078C, strain atp4, stronger effect = lower value 0.929 | locus YPL106C, strain sse1, stronger effect = lower value 0.965 | locus YPL240C, strain hsp82, stronger effect = lower value 0.953 | locus YPL256C, strain CLN2, stronger effect = lower value 0.904
active: locus YCL029C, strain bik1, stronger effect = lower value 0.883 | locus YCR088W, strain abp1, stronger effect = lower value 0.921 | locus YDL074C, strain BRE1, stronger effect = lower value 0.67 | locus YDL134C, strain PPH21, stronger effect = lower value 0.837 | locus YDL192W, strain arf1, stronger effect = lower value 0.807 | locus YDR101C, strain arx1, stronger effect = lower value 0.864 | locus YDR137W, strain rgp1, stronger effect = lower value 0.545 | locus YDR159W, strain sac3, stronger effect = lower value 0.862 | locus YDR162C, strain NBP2, stronger effect = lower value 0.567 | locus YDR318W, strain mcm21, stronger effect = lower value 0.765 | locus YDR388W, stronger effect = lower value 0.884 | locus YDR502C, strain sam2, stronger effect = lower value 0.767 | locus YER110C, stronger effect = lower value 0.86 | locus YER155C, strain BEM2 (second series), stronger effect = lower value 0.533 | locus YER167W, strain BCK2, stronger effect = lower value 0.759 | locus YGL078C, strain dbp3, stronger effect = lower value 0.893 | locus YGL086W, strain mad1, stronger effect = lower value 0.801 | locus YGL173C, strain kem1, stronger effect = lower value 0.899 | locus YGL240W, strain doc1, stronger effect = lower value 0.864 | locus YGL248W, strain PDE1, stronger effect = lower value 0.864 | locus YGR135W, strain pre9, stronger effect = lower value 0.676 | locus YGR252W, strain gcn5, stronger effect = lower value 0.589 | locus YHR079C, strain IRE1 (second series), stronger effect = lower value 0.864 | locus YHR129C, strain ARP1, stronger effect = lower value 0.88 | locus YHR200W, strain rpn10, stronger effect = lower value 0.913 | locus YIL066C, strain RNR3, stronger effect = lower value 0.741 | locus YIL125W, strain kgd1, stronger effect = lower value 0.922 | locus YIR030C, strain dcg1, stronger effect = lower value 0.867 | locus YJL168C, strain set2, stronger effect = lower value 0.921 | locus YJR075W, strain HOC1, stronger effect = lower value 0.84 | locus YKL068W, stronger effect = lower value 0.93 | locus YKL085W, strain MDH1 (second series), stronger effect = lower value 0.914 | locus YKL085W, strain MDH1, stronger effect = lower value 0.914 | locus YKR001C, strain vps1, stronger effect = lower value 0.672 | locus YKR026C, strain gcn3, stronger effect = lower value 0.896 | locus YLR039C, strain RIC1, stronger effect = lower value 0.346 | locus YLR102C, strain apc9, stronger effect = lower value 0.917 | locus YLR262C, strain YPT6 (second series), stronger effect = lower value 0.558 | locus YLR262C, strain YPT6, stronger effect = lower value 0.352 | locus YLR268W, strain sec22, stronger effect = lower value 0.861 | locus YLR320W, strain mms22, stronger effect = lower value 0.797 | locus YLR330W, strain CHS5, stronger effect = lower value 0.876 | locus YLR342W, strain FKS1 (second series), stronger effect = lower value 0.662 | locus YLR371W, strain rom2, stronger effect = lower value 0.77 | locus YLR418C, strain cdc73, stronger effect = lower value 0.453 | locus YML032C, strain rad52, stronger effect = lower value 0.774 | locus YML120C, strain ndi1, stronger effect = lower value 0.904 | locus YML124C, strain tub3, stronger effect = lower value 0.904 | locus YMR078C, strain ctf18, stronger effect = lower value 0.861 | locus YMR205C, strain PFK2, stronger effect = lower value 0.861 | locus YMR223W, strain ubp8, stronger effect = lower value 0.825 | locus YMR307W, strain GAS1, stronger effect = lower value 0.402 | locus YNL071W, strain lat1, stronger effect = lower value 0.786 | locus YNL233W, strain BNI4, stronger effect = lower value 0.788 | locus YNL271C, strain bni1, stronger effect = lower value 0.918 | locus YNL298W, strain CLA4, stronger effect = lower value 0.908 | locus YNL307C, strain MCK1, stronger effect = lower value 0.323 | locus YNR052C, strain pop2, stronger effect = lower value 0.883 | locus YOL147C, strain pex11, stronger effect = lower value 0.767 | locus YOR136W, strain idh2, stronger effect = lower value 0.919 | locus YOR144C, strain elg1, stronger effect = lower value 0.888 | locus YOR184W, strain ser1, stronger effect = lower value 0.504 | locus YOR270C, strain vph1, stronger effect = lower value 0.732 | locus YOR316C, strain cot1, stronger effect = lower value 0.918 | locus YPR119W, strain clb2, stronger effect = lower value 0.91 | locus YPR141C, strain kar3, stronger effect = lower value 0.896 | locus YPR163C, strain tif3, stronger effect = lower value 0.71 | locus YPR167C, strain met16, stronger effect = lower value 0.885 | strain wtn01, stronger effect = lower value 0.751
